Data reported in PubChem BioAssay.
“And” between values parts separate entries of the source, which are not always exact repeats. Equal entries are not always repeated. Inconclusive results are not listed. For part of these data: Potency and affinity values are given separately. The source made the active and inactive calls. Unless noted, no stated cut-off is given here; in the data, active means inhibition above about 80%; inactive means the rest.

How the values were obtained:
[1] = viability loss in pontine glioma line – cell-based, SU-DIPG-XVII, MIPE5.0, CellTiter-Glo, qHTS, dose response (AID 1347060; cut-off not given, nearly all actives have AC50 up to about 26 µM;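 on AC50: cells exposed to compound for 48 hours before viability readout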); conditions: CellTiter-Glo ATP luminescence
[2] = viability loss in pontine glioma line – cell-based, SU-DIPG-XIII, MIPE4.0, CellTiter-Glo, qHTS, dose response (AID 1347061; cut-off not given, nearly all actives have AC50 up to about 37 µM;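 further: cells exposed to compound for 48 hours before readout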); conditions: CellTiter-Glo ATP luminescence
[3] = viability loss in pontine glioma line – cell-based, JHH-DIPG-1, MIPE4.0, CellTiter-Glo, qHTS, dose response (AID 1347062; cut-off not given, nearly all actives have AC50 up to about 27 µM;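 on AC50: cells exposed to compound for two days before readout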); conditions: JHH-DIPG-1 viability, CellTiter-Glo ATP luminescence
[4] = viability loss in pontine glioma line – cell-based, SU-DIPG-IV, MIPE4.0, CellTiter-Glo, qHTS, dose response (AID 1347063; cut-off not given, nearly all actives have AC50 up to about 30 µM;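 further: compound exposure lasted 48 hours before the viability readout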); conditions: CellTiter-Glo ATP luminescence
[5] = viability loss in pontine glioma line – cell-based, SU-DIPG-XXV, MIPE5.0, CellTiter-Glo, qHTS, dose response (AID 1347065; cut-off not given, nearly all actives have AC50 up to about 26 µM;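 further: cells exposed to compound for 48 hours before ATP readout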); conditions: CellTiter-Glo ATP luminescence
[6] = growth inhibition of DIPG cells – cell-based, MIPE4.0 library, CellTiter-Glo luminescence, qHTS (AID 1347066; cut-off not given, nearly all actives have AC50 up to about 30 µM;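 further: cells exposed to compound for 48 hours before readout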); conditions: SU-DIPG-VI viability, CellTiter-Glo ATP luminescence
[7] = JHH-DIPG-1 glioma cell viability, MIPE5.0 library, CellTiter-Glo luminescence, qHTS (AID 1347067; cut-off not given, nearly all actives have AC50 up to about 26 µM;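 further: cells exposed to compound for 48 hours before readout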); conditions: JHH-DIPG-1 glioma viability, CellTiter-Glo ATP luminescence
[8] = growth inhibition of DIPG cells – cell-based, MIPE5.0 library, qHTS (AID 1347068; cut-off not given, nearly all actives have IC50 up to about 30 µM;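 on IC50: cells exposed to compound for 48 hours before viability readout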); conditions: SU-DIPG-XXV viability
[9] = restoration of touch response, mutant HTT neurons – whole organism, C. elegans mechanosensory neurons, N-terminal huntingtin (AID 1599); conditions: C. elegans polyQ-huntingtin mechanosensory neurons, stronger effect = higher value
[10] = GFP-Q80 aggregate reduction, neuronal-like cells, cell-based, NGF-treated PC12, GFPQ80 (AID 1614); conditions: PC12 NGF-treated GFP-polyQ80 inclusion reduction;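 further: lower means fewer inclusions and 0 means no inclusions at all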
[11] = 75Q-TubH aggregate inhibition, S. cerevisiae, yeast (AID 1616); conditions: S. cerevisiae 75Q-TubH polyglutamine aggregation suppression; stronger effect = higher value
[12] = compounds altering viability of human ES cells (AID 493140; call rule not given here;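 further: cells exposed to compounds for four days before counting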); conditions: human embryonic stem cell survival screen; stronger effect = higher value
[13] = system: Hepatitis C virus NS3 helicase; assay: blockers of NS3h binding to ssDNA – biochemical, fluorescence polarization, LOPAC1280 library, primary screen (AID 687035; in the data active means inhibition above about 37%); conditions: Purified HCV NS3 helicase, Cy5-dT15 ssDNA binding fluorescence polarization; stronger effect = higher value; concentration not given here
[14] = compounds altering Cy5-DNA-NS3h complex signal – biochemical, LOPAC1280, artefact control for HCV NS3 helicase inhibitor project (AID 687037; call rule not given here); conditions: Cy5-DNA-NS3h complex fluorescence interference counterscreen
[15] = blockers of cellular phospholipid synthesis – cell-based, LOPAC library, screen 4, primary screen (AID 1347384; call rule not given here); conditions: animal cells, phospholipid biosynthesis inhibition screen; at 10 µM
[16] = growth inhibition, single agents and combos, LFS_MB_1R, cell-based, cisplatin or BGB combos, synergistic combos for chromothripsis tumors (AID 1671452); conditions: LFS_MB_1R medulloblastoma cells, stronger effect = higher value;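 further: cells exposed for 96 hours before readout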
[17] = growth inhibition, MDA-MB-436, cell-based, BGB or cisplatin combos, synergistic combos for chromothripsis tumors (AID 1671458; call rule not given here;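 further: cells exposed for 96 hours; 0% = vehicle DMSO and 100% = killing by high DMSO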); conditions: MDA-MB-436 breast carcinoma growth inhibition, drug combinations, stronger effect = higher value
[18] = BT084 cell growth, single and combined drugs, ICGC_MB145, cisplatin and BGB IC40 combos (AID 1671461); conditions: BT084 medulloblastoma cells, drug combinations, stronger effect = higher value;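 further: cells exposed to drugs for 96 hours; 0% = vehicle DMSO and 100% = high DMSO full killing control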
[19] = RCMB18 cell growth, single agent and combined, cisplatin and BGB IC40 combos (AID 1671462); conditions: RCMB18 medulloblastoma cells, stronger effect = higher value;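 further: cells exposed to compound for four days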
[20] = CRL1545 cell growth, single agent and combined, cisplatin and BGB IC20 combos (AID 1671464); conditions: CRL1545 osteosarcoma cells, stronger effect = higher value;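 further: cells exposed to compound for 96 hours before readout; 0% = vehicle DMSO and 100% = high DMSO killing control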
[21] = measured here: combination with BGB IC40, at 0.05 µM
[22] = measured here: combination with cisplatin, at 0.5 µM
[23] = measured here: combination with cisplatin, at 5 µM
[24] = measured here: BGB combination, at 0.5 µM
[25] = measured here: BGB combination, at 5 µM
[26] = measured here: cisplatin combination, at 0.5 µM
[27] = measured here: cisplatin combination, at 5 µM
[28] = cisplatin combination, at 0.5 µM
[29] = measured here: BGB IC40 combination 0.05 uM, at 0.05 µM
[30] = measured here: BGB IC40 combination, at 0.05 µM
[31] = measured here: with BGB IC20 combination, at 0.5 µM
[32] = measured here: with cisplatin IC20 combination, at 0.5 µM

## CCCc1nc2c(C)cc(-c3nc4ccccc4n3C)cc2n1Cc1ccc(-c2ccccc2C(=O)O)cc1
[1]
  outcome: inactive
[2]
  outcome: inactive
[3]
  outcome: inactive
[4]
  outcome: inactive
[5]
  outcome: inactive
[6]
  outcome: inactive
[7]
  outcome: inactive
[8]
  outcome: inactive

## CC12CC3CC(C)(C1)CC(N)(C3)C2
[9]
  rescue above control: -2.96
[10]
  inclusion score: 2
[11]
  aggregation suppression score: 1.45
[12]
  survival: 11.7 (inactive)
[13]
  inhibition: -2% (inactive)
[14]
  fluorescence ratio (interference): 1 (inactive)
[3]
  AC50: 3.32 µM (active)
[5]
  outcome: inactive
[6]
  outcome: inactive
[7]
  outcome: inactive
[8]
  outcome: inactive
[15]
  outcome: inactive

## S=c1nc[nH]c2nc[nH]c12
[9]
  rescue above control: -8.7
[11]
  aggregation suppression score: 1.29
[1]
  AC50: 1.18 µM (active)
[2]
  outcome: inactive
[3]
  AC50: 0.935 µM (active)
[4]
  outcome: inactive
[5]
  AC50: 5.25 µM (active)
[16]; at 0.5 µM
  inhibition: -9.9% (inactive) and -33.2% (inactive) and -36.1% (inactive)
[16]; [21]
  inhibition: 14.7% and -35.7% and -8.62%
[16]; [22]
  inhibition: -4.25% and -33.8% and -75.5%
[16]; [23]
  inhibition: -15.4% and -37% and -57.5%
[17]; at 0.5 µM
  inhibition: -2.57% (inactive) and -1.27% (inactive) and 12.1% (inactive)
[17]; [24]
  inhibition: -26.2% and -7.09% and 10.3%
[17]; [25]
  inhibition: 19.5% and 16% and 25.5%
[17]; [26]
  inhibition: -2.23% and -7.71% and 3.05%
[17]; [27]
  inhibition: 44.5% and 28.1% and 46.1%
[18]; at 0.5 µM
  inhibition: -23.3% (inactive) and -12% (inactive) and -13.4% (inactive)
[18]; [28]
  inhibition: -28% and -16.1% and -18.3%
[18]; cisplatin combination, at 5 µM
  inhibition: -59.7% and -17.4% and -65.5%
[18]; [29]
  inhibition: -9.27% and 73.7% and -6.21%
[18]; single agent, at 5 µM
  inhibition: -10.1% and 19.3% and -6.27%
[19]; at 0.5 µM
  inhibition: 0.61% (inactive) and -7.44% (inactive) and -22.1% (inactive)
[19]; cisplatin combo, at 5 µM
  inhibition: 12.2% and -28% and -29.1%
[19]; [30]
  inhibition: 0.705% and 3.13% and 5.02%
[19]; [22]
  inhibition: 30% and -22% and -77.2%
[19]; single agent, at 5 µM
  inhibition: -40.6% and 41.7% and -25.7%
[20]; at 0.5 µM
  inhibition: -26.3% (inactive) and -12.8% (inactive) and -43.8% (inactive)
[20]; [31]
  inhibition: -10.8% and -54.5% and -18%
[20]; [32]
  inhibition: -34% and 8.01% and -56.8%
[20]; single agent, at 0.05 µM
  inhibition: 2.04% and -10.4% and -14.2%
[20]; single agent, at 5 µM
  inhibition: 33.1% and 21.8% and 31.5%

## O=C(O)c1cc(=O)c2c(OCC(O)COc3cccc4oc(C(=O)O)cc(=O)c34)cccc2o1
[9]
  rescue above control: 9.88
[10]
  inclusion score: 1
[11]
  aggregation suppression score: 1.35
[12]
  survival: 1.67 (inactive)
[1]
  outcome: inactive
[2]
  outcome: inactive
[3]
  outcome: inactive
[4]
  outcome: inactive
[6]
  outcome: inactive
[7]
  outcome: inactive
[8]
  outcome: inactive

## O=C1c2c(O)ccc(O)c2C(=O)c2c(NCCNCCO)ccc(NCCNCCO)c21
[9]
  rescue above control: 0
[11]
  aggregation suppression score: -1.69
[12]
  survival: 0.583 (inactive)
[13]
  inhibition: 119% (active)
[14]
  fluorescence ratio (interference): 0.5 (active)
[1]
  AC50: 0.417 µM (active)
[2]
  AC50: 18.7 µM (active)
[3]
  AC50: 2.35 µM (active)
[4]
  AC50: 6.62 µM (active)
[5]
  AC50: 11.8 µM (active)
[6]
  AC50: 23.5 µM (active)
[8]
  IC50: 18.6 µM (active)
[15]
  outcome: inactive
[16]; at 0.5 µM
  inhibition: -4.33% (inactive)
[16]; [21]
  inhibition: 1.71%
[16]; [22]
  inhibition: 72.8%
[16]; [23]
  inhibition: 94.2%
[17]; at 0.5 µM
  inhibition: 53.4% (inactive)
[17]; [24]
  inhibition: 42.1%
[17]; [25]
  inhibition: 93.8%
[17]; [26]
  inhibition: 45.8%
[17]; [27]
  inhibition: 95.6%
[18]; at 0.5 µM
  inhibition: -10.6% (inactive)
[18]; [28]
  inhibition: 42.8%
[18]; cisplatin combination, at 5 µM
  inhibition: 49.8%
[18]; [29]
  inhibition: -13%
[18]; single agent, at 5 µM
  inhibition: 75.3%
[19]; at 0.5 µM
  inhibition: -1.35% (inactive)
[19]; cisplatin combo, at 5 µM
  inhibition: 70.8%
[19]; [30]
  inhibition: -3.01%
[19]; [22]
  inhibition: -18.9%
[19]; single agent, at 5 µM
  inhibition: 55.2%
[20]; at 0.5 µM
  inhibition: 65.5% (inactive)
[20]; [31]
  inhibition: 74%
[20]; [32]
  inhibition: 61.2%
[20]; single agent, at 0.05 µM
  inhibition: 43.2%
[20]; single agent, at 5 µM
  inhibition: 99.2%
